Data from the supplement of paper PMC3334620.
Whole data set: some 33,000 sequences, median “E-score (-0.5 to 0.5)” near -0.015, cut for the highest 2% near 0.3. The sample as a whole holds a higher share of the highest values than the screen did.

molecular target: T1, Abf1 (UniProt P14164); test: PBM E-score (8-mer binding enrichment) (E-score (-0.5 to 0.5)); higher = stronger / more preferred TF binding; conditions: protein concentration: 200 nM; construct: GST-full length
T1 sequence: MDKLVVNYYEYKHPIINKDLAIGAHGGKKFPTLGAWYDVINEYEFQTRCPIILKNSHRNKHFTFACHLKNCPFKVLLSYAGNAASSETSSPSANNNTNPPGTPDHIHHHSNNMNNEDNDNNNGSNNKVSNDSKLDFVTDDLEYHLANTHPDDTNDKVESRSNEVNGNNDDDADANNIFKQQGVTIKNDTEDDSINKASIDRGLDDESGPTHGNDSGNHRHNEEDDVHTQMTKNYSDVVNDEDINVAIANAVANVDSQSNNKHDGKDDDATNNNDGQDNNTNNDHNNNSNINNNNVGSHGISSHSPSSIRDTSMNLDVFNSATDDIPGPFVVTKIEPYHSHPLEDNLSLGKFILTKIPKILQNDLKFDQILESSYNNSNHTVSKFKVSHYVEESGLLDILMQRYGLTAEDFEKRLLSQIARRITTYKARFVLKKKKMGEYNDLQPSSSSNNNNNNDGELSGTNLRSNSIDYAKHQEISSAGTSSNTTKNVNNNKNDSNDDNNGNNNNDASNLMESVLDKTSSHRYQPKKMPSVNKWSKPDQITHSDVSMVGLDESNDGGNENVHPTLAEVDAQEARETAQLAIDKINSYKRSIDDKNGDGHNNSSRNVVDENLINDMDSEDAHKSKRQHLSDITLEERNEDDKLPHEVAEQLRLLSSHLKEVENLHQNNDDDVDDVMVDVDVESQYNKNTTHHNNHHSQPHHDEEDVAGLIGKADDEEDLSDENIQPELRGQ
How it was run: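 Full-length yeast transcription factors or their DNA-binding domains, GST-tagged and expressed with PURExpress, were applied at about 100-200 nM to universal all-10-mer Agilent arrays. These arrays had been made double-stranded by primer extension on fresh or once-stripped slides. Detection used fluorescent anti-GST, normalisation used masliner, and E-scores for ungapped eight-base words pooled with reverse complements came from the Universal PBM Analysis Suite.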

Going from AAGGATGC to GGCTGCGA, the “PBM E-score” value rises from -0.213 to -0.0617.

Compared with CGAGGGAC, GGGGGCAA is higher in “PBM E-score” value: -0.189 for the first, -0.0502 for the second.

Compared with CGCATATC, CAACCTCA is lower in “PBM E-score” value: 0.239 for the first, -0.0877 for the second.

First: CCCTACCA
Second: ATTCTGTA
The “PBM E-score” value of the first is lower: 0.0127 for the first, 0.14 for the second.

Compared with TAGTGAAA, CAGTGATA is higher in “PBM E-score” value: -0.0802 for the first, 0.377 for the second.

Going from TAGTGAGA to CAGTGAGA, the “PBM E-score” value falls from 0.0964 to 0.0837.

First: AAGTGAGA
Second: AAGTGATA
The “PBM E-score” value of the first is lower: 0.0815 for the first, 0.39 for the second.

First: AAGTGAAA
Second: CACTGATA
The “PBM E-score” value of the first is lower: -0.0619 for the first, -0.056 for the second.

First: GAGTGATA
Second: TAGTGATA
The “PBM E-score” value of the first is lower: 0.424 for the first, 0.433 for the second.

Compared with GAGTGAAA, GAGTGAGA is higher in “PBM E-score” value: -0.117 for the first, 0.0215 for the second.

Going from CCTTGGTC to AATTTGAC, the “PBM E-score” value rises from -0.302 to 0.183.

Compared with CTGTCGGA, ACAGCTCT is lower in “PBM E-score” value: -0.123 for the first, -0.248 for the second.

Compared with AGTACTGA, CCGGGTTC is lower in “PBM E-score” value: -0.0709 for the first, -0.167 for the second.

First: GTAACTAA
Second: TTCGGAAA
The “PBM E-score” value of the first is higher: -0.0125 for the first, -0.148 for the second.

Compared with CAACGTAA, AATCTCTC is higher in “PBM E-score” value: -0.0145 for the first, 0.0576 for the second.

Compared with ATACCCCA, CACCCGCA is lower in “PBM E-score” value: 0.0583 for the first, -0.205 for the second.

Compared with GATCGGGC, CGTTACAC is higher in “PBM E-score” value: -0.195 for the first, 0.298 for the second.

Compared with CGTTATAG, CGTTATAA is higher in “PBM E-score” value: 0.105 for the first, 0.149 for the second.

First: CGTTATAC
Second: CGTTACAG
The “PBM E-score” value of the first is higher: 0.303 for the first, -0.0224 for the second.

Going from CGTTACAA to AATGTTGC, the “PBM E-score” value falls from 0.195 to 0.00562.

Compared with CGGCGTTC, CCGCCATC is lower in “PBM E-score” value: -0.0709 for the first, -0.26 for the second.

Compared with AGTCCACC, GAAAACTA is lower in “PBM E-score” value: -0.0728 for the first, -0.0964 for the second.

First: GTTCTGTA
Second: AATTCGTG
The “PBM E-score” value of the first is lower: -0.0186 for the first, 0.224 for the second.

Going from CTTTCGTA to CTTTCGTC, the “PBM E-score” value falls from 0.376 to 0.191.

Going from GTTTCGTA to CATTCGTC, the “PBM E-score” value falls from 0.26 to 0.222.

Compared with CATTCGTA, AATTCGTC is higher in “PBM E-score” value: 0.308 for the first, 0.315 for the second.

Going from CATTCGCA to AATTCGGA, the “PBM E-score” value rises from -0.1 to 0.029.

Compared with AATTCGTA, ATTTCGTC is lower in “PBM E-score” value: 0.307 for the first, 0.229 for the second.

First: GATTCGTA
Second: ACCCAGAA
The “PBM E-score” value of the first is higher: 0.262 for the first, -0.0336 for the second.

First: TTCCGAAA
Second: ATTTAAAT
The “PBM E-score” value of the first is lower: 0.104 for the first, 0.189 for the second.

Going from GATTACAC to CAAGCCCG, the “PBM E-score” value falls from 0.0768 to -0.172.

First: GTGGTATA
Second: CGGCCCAC
The “PBM E-score” value of the first is higher: -0.0621 for the first, -0.208 for the second.

First: TTCGTCAA
Second: ATCGTCAT
The “PBM E-score” value of the first is lower: 0.151 for the first, 0.349 for the second.

Going from ACCGTCAA to AACGTCAT, the “PBM E-score” value rises from 0.143 to 0.217.

Compared with ATCGTCAG, ATCGTCAA is higher in “PBM E-score” value: 0.154 for the first, 0.342 for the second.

Compared with ACCGTCAT, ACCGTCAG is lower in “PBM E-score” value: 0.362 for the first, 0.0392 for the second.

First: AGCGTCAA
Second: AAAAATCC
The “PBM E-score” value of the first is higher: -0.00287 for the first, -0.0226 for the second.

Compared with AGGTTGAA, CACTGCAA is lower in “PBM E-score” value: 0.0563 for the first, 0.0215 for the second.

Going from TCATCAGA to CAGCTTGA, the “PBM E-score” value falls from 0.094 to -0.141.

First: AGGAGGTG
Second: GAGGGACA
The “PBM E-score” value of the first is lower: -0.248 for the first, -0.103 for the second.

Going from CCTTTTAA to GCGGCGAA, the “PBM E-score” value falls from 0.0637 to -0.106.

Compared with TCGGCGAA, ACGGCGAT is higher in “PBM E-score” value: 0.00757 for the first, 0.313 for the second.

Going from ACGGCGCG to ACGGCGAC, the “PBM E-score” value falls from 0.324 to 0.224.

Going from ACGGCGAG to ACGGCGCT, the “PBM E-score” value falls from 0.111 to 0.09.

Going from ACGGCGCC to ACGGCGAA, the “PBM E-score” value rises from 0.184 to 0.343.

Compared with ACCCGGGT, ATGAGTCA is higher in “PBM E-score” value: -0.155 for the first, 0.0874 for the second.

Going from ACCCTAGG to CGCGTTGA, the “PBM E-score” value rises from -0.07 to 0.0564.

Compared with AGATGCTC, CAGGTAAG is lower in “PBM E-score” value: 0.0161 for the first, -0.0344 for the second.

Going from AGATAAGA to AATTCCAC, the “PBM E-score” value falls from 0.194 to 0.0539.

First: CAGGATGA
Second: AGACAAGC
The “PBM E-score” value of the first is higher: 0.197 for the first, -0.0992 for the second.

Compared with CTGACGAA, GTCACGAA is higher in “PBM E-score” value: 0.239 for the first, 0.402 for the second.

First: GTCACGAC
Second: GTGACGAA
The “PBM E-score” value of the first is lower: 0.261 for the first, 0.315 for the second.

First: ATGACGAC
Second: ATGACTAA
The “PBM E-score” value of the first is higher: 0.265 for the first, 0.146 for the second.

First: GTGACGGA
Second: TTCACGAA
The “PBM E-score” value of the first is lower: 0.149 for the first, 0.267 for the second.

Going from ATGACGAA to CTGACTAA, the “PBM E-score” value falls from 0.319 to 0.0088.

Going from GTGACTAA to GTGACGCA, the “PBM E-score” value falls from 0.327 to 0.103.

Going from AAGGTTCT to CGGGCACC, the “PBM E-score” value rises from -0.189 to -0.0646.

Compared with CGCAAAAG, CTCTCACC is lower in “PBM E-score” value: -0.0748 for the first, -0.0855 for the second.

Compared with GAGTAAAC, ATCCCGTA is higher in “PBM E-score” value: -0.0509 for the first, 0.215 for the second.

Compared with GGCGATCA, ATGGACTC is lower in “PBM E-score” value: -0.0321 for the first, -0.134 for the second.

Compared with CACGGACG, AACGGACG is lower in “PBM E-score” value: 0.337 for the first, 0.065 for the second.

Compared with CACGGACA, AAACCGGT is lower in “PBM E-score” value: 0.162 for the first, -0.0782 for the second.

Compared with CATACTGA, AAAGAGGA is lower in “PBM E-score” value: -0.108 for the first, -0.237 for the second.

First: ATAATCAC
Second: CTAATCAC
The “PBM E-score” value of the first is higher: 0.331 for the first, 0.251 for the second.

Going from ATAATCAT to ATAATCAG, the “PBM E-score” value falls from 0.326 to 0.0922.

Compared with ATAATCAA, GTAATCAC is higher in “PBM E-score” value: 0.0595 for the first, 0.141 for the second.

Going from CCACCTAC to ACCGTAGG, the “PBM E-score” value rises from -0.011 to 0.0666.

Going from CTAAATCC to AAGCGCCA, the “PBM E-score” value falls from 0.0568 to -0.247.

Compared with TGATGTAA, ACCCTCGA is lower in “PBM E-score” value: 0.145 for the first, -0.17 for the second.

Going from ACGACGGC to GCGACGAC, the “PBM E-score” value falls from 0.164 to 0.098.

Compared with ACGACGGA, GCGACGCA is lower in “PBM E-score” value: 0.251 for the first, 0.196 for the second.

Compared with TCGACGAA, GCGACGAA is lower in “PBM E-score” value: 0.349 for the first, 0.313 for the second.

First: TCGACAAA
Second: ACGACGCA
The “PBM E-score” value of the first is lower: -0.0435 for the first, 0.262 for the second.

First: ACGACGGG
Second: CCGACGAA
The “PBM E-score” value of the first is higher: 0.304 for the first, 0.205 for the second.

First: ACGACGAA
Second: TCGACGCA
The “PBM E-score” value of the first is higher: 0.373 for the first, 0.113 for the second.

Going from CATAAGTC to AACCGGTT, the “PBM E-score” value rises from -0.00466 to 0.0655.

Going from TAGAAGCA to CAAGGAAA, the “PBM E-score” value falls from -0.0239 to -0.198.

Going from AGGGCGCC to ATCGCTAA, the “PBM E-score” value rises from -0.0691 to 0.28.

First: ATCTATTC
Second: ACGACGAC
The “PBM E-score” value of the first is lower: 0.114 for the first, 0.292 for the second.

First: ACGACGAT
Second: ACGACGAG
The “PBM E-score” value of the first is higher: 0.315 for the first, 0.156 for the second.

Going from GTACTGCA to AAACACCC, the “PBM E-score” value rises from -0.101 to -0.0385.

Going from GGTGCACA to CATGTACG, the “PBM E-score” value rises from -0.05 to 0.319.

Going from AATGTACG to CATGTACA, the “PBM E-score” value falls from 0.192 to -0.0299.

Compared with TAAGTCTA, ATGTCAGG is higher in “PBM E-score” value: -0.136 for the first, -0.133 for the second.

First: ATGTCATC
Second: CTGTCATC
The “PBM E-score” value of the first is higher: 0.394 for the first, 0.108 for the second.

Compared with ATGTCATA, ATGTCATG is higher in “PBM E-score” value: 0.176 for the first, 0.349 for the second.

Compared with ATGTCAAG, AGTCGAAT is lower in “PBM E-score” value: -0.0386 for the first, -0.178 for the second.

First: AAGGAACC
Second: TCGATCGA
The “PBM E-score” value of the first is higher: -0.053 for the first, -0.141 for the second.

In the case of CAGACAAC, the “PBM E-score” value is reported as -0.0277.
